Test results taken from PubChem BioAssay (EPA / NIEHS).
Active and inactive are the calls of the source. The calls were made as follows: active = hit-call score of the fitted dose curve at least 0.9, where 1 is the maximum; inactive = score below 0.9.

Assay: CCTE_Shafer_MEA_acute_burst_duration_mean: CCTE's Neural Acute Assay for Mean Burst Duration, Shafer Lab (AID 2284014)
Method: CCTE_Shafer_MEA_acute assay is conducted using Axion Biosystems 48 well microelectrode array (MEA) plates and Maestro recording system. Each well of the MEA plate contains a grid of 16 microelectrodes embedded in the culture surface. Electrically active cells, such as neurons, can be cultured over the electrodes, and electrical activity in these cells can be recorded extracellularly. The spontaneous firing of neurons is captured from each electrode on a microsecond timescale providing both temporally and spatially precise data. […] The CCTE_Shafer_MEA_acute assay uses primary cultures of rat cortical neurons. As these cultures mature over time, neural networks develop functional activity and form cohesive networks in which electrical activity can be highly coordinated. Baseline 40-minute recordings are made on days post-plating 13 or 15, followed by a secondary 40-minute recording after chemical exposure.CCTE_Shafer_MEA_acute_burst_duration_mean is a component of the CCTE_Shafer_MEA_acute assay. It measures the average time from the first spike (action potential firing) to the last spike in a single-electrode burst (temporally-clustered group of spikes) during a recording in a microelectrode array (MEA) using Axion Biosystems Maestro 768 channel amplifier with the AxIS adaptive spike detector. The recordings before and after chemical treatment are used to calculate a percent change in the mean burst duration in each well.Data from the assay component CCTE_Shafer_MEA_acute_burst_duration_mean was analyzed into 1 assay endpoint. This assay endpoint, CCTE_Shafer_MEA_acute_burst_duration_mean, was analyzed in the negative analysis fitting direction relative to DMSO as the negative control and baseline of activity. Using a type of functional reporter, gain or loss-of-signal activity can be used to understand electrical activity.
Spontaneous activity in the cortical cultures was recorded using an Axion Biosystems Maestro 768 channel amplifier and Axion Integrated Studios (AxIS) v1.8 (or later) software. The amplifier recorded from all channels simultaneously (gain = 1200 x; sampling rate = 12.5 kHz/channel): raw signals were filtered with a Butterworth band-pass filter (300-5000 Hz), which filters out slower local field potentials leaving only fast potentials, i.e., "spikes", arising from extracellular currents associated with action potentials (Pine 2006; Wheeler and Nam 2011). On-line spike detection of filtered signals was conducted with the AxIS adaptive spike detector, using a threshold of 8x the root mean squared (rms) noise on each channel. Any electrodes with rms noise levels greater than 5 uV were grounded (e.g., no data were recorded). Once grounded, an electrode was grounded for the duration of the experiment. All recordings were conducted at 37 C. Wells were deemed usable if on the day of the exposure >/= 10 electrodes were active (defined as >/= 5 spikes/min). On DIV 13 or 15, a minimum of three wells from one cortical culture preparation were treated with each compound (0.03-40 uM). Prior to recording baseline activity, each mwMEA plate was placed in the Maestro at 37 C and allowed to sit for 20 min while firing rates stabilized. Baseline activity (40 min) was recorded before the addition of each compound. An additional 40 min of spontaneous activity was recorded in the presence of each compound. Changes in network parameters relative to baseline were assessed following compound treatment.

outcome, inactive:
O=CN1CCOCC1
CC(CN=Cc1ccccc1O)N=Cc1ccccc1O (stereo not given)
CN(C)C(=S)SC(=S)N(C)C
Oc1c(Cl)cc(Cl)c(Cl)c1Cc1c(O)c(Cl)cc(Cl)c1Cl
CCCCCCC(CO)CCCC (stereo not given)
CC1(C)CCC[C@]2(C)[C@H]3CCO[C@]3(C)CC[C@@H]12
CCOC(=O)C(C#N)=C(c1ccccc1)c1ccccc1
O=C(Nc1ccc2c(O)c(N=Nc3ccc(N=Nc4ccc(S(=O)(=O)O)cc4)cc3)c(S(=O)(=O)O)cc2c1)c1ccccc1
COCCc1ccc(OCC(O)CNC(C)C)cc1 (stereo not given)
C=CC(C)(O)CCC=C(C)C (stereo not given)
